According to PubChem BioAssay (NCI):
Where “and” joins values, the source holds several entries; their conditions need not be identical. Equal entries are not always repeated. This is part of a sample that, as a whole, favours compounds with a hit. Of some 83,000 tested, about 20% had one in any assay.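 Testing used 96-well plates and a 48-hour single-concentration exposure. Example: -40 means 40% of the starting cells died.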 Calls of active or inactive are those of the source. The calls were made as follows: active = growth percent below 10; inactive = the rest.

Legend:
Assay in all cases: NCI-60 one-dose screen, 48 h (100 = growth as untreated, 0 = no growth, -100 = all killed)
SR leukemia = settings: 10 µM unless noted
RPMI-8226 leukemia = settings: 10 µM unless noted
OVCAR-8 ovarian = settings: 10 µM unless noted
OVCAR-5 ovarian = settings: 10 µM unless noted
OVCAR-4 ovarian = settings: 10 µM unless noted
SK-OV-3 ovarian = settings: 10 µM unless noted
IGROV1 ovarian = settings: 10 µM unless noted
HS 578T breast = settings: 10 µM unless noted
NCI/ADR-RES ovarian = settings: 10 µM unless noted
T-47D breast = settings: 10 µM unless noted
BT-549 breast = settings: 10 µM unless noted
MDA-MB-435 melanoma = settings: 10 µM unless noted
SW-620 colon = settings: 10 µM unless noted
MCF7 breast = settings: 10 µM
HCT-116 colon = settings: 10 µM unless noted
HCC-2998 colon = settings: 10 µM unless noted
KM12 colon = settings: 10 µM unless noted
OVCAR-3 ovarian = settings: 10 µM unless noted

Measured: growth

O=C1c2ccccc2C(=O)c2sc(Nc3cccc(Cl)c3)nc21
inactive: SK-OV-3 ovarian 86.9% | T-47D breast 16% | BT-549 breast 61.5%
active: SR leukemia 2.67% | RPMI-8226 leukemia 2.31% | OVCAR-8 ovarian 1.49% | OVCAR-5 ovarian -67.4% | OVCAR-4 ovarian -9.21% | IGROV1 ovarian 0.883% | HS 578T breast -8.09% | NCI/ADR-RES ovarian -16.9% | MDA-MB-435 melanoma -83.5% | SW-620 colon -54.6% | MCF7 breast -59% | HCT-116 colon -29.9% | HCC-2998 colon -34.3%

O=[N+]([O-])c1ccc(N=Nc2ccc(O)cc2O)cc1
inactive: SR leukemia 16.6% | RPMI-8226 leukemia 43% | OVCAR-8 ovarian 61.9% | OVCAR-5 ovarian 107% | OVCAR-4 ovarian 48.4% | SK-OV-3 ovarian 87% | IGROV1 ovarian 76.5% | HS 578T breast 51.8% | NCI/ADR-RES ovarian 52.6% | T-47D breast 27.4% | BT-549 breast 64.5% | MDA-MB-435 melanoma 10.1% | SW-620 colon 47.8% | MCF7 breast 26% | HCT-116 colon 17.5% | HCC-2998 colon 31.6% | KM12 colon 64.3%

Oc1c(Cl)cc(Cl)c2cccnc12
inactive: SR leukemia 32.7% and 31.9% | RPMI-8226 leukemia 50.3% and 50.1% | OVCAR-8 ovarian 41.2% | OVCAR-5 ovarian 94.9% | OVCAR-4 ovarian 50.1% and 45.7% | SK-OV-3 ovarian 86.5% and 65.8% | IGROV1 ovarian 52.9% | HS 578T breast 72.9% and 52% | NCI/ADR-RES ovarian 27.4% and 29.3% | T-47D breast 52.4% and 43.4% | BT-549 breast 53.1% and 40.3% | MDA-MB-435 melanoma 63.1% and 54.3% | SW-620 colon 54.9% and 57.5% | MCF7 breast 50.8% and 29.1% | HCT-116 colon 40.6% and 25.6% | HCC-2998 colon 74.6% and 69.2%

O=[N+]([O-])c1ccc2c(N=Nc3ccc4ccccc4c3O)c(O)cc(S(=O)(=O)O)c2c1
inactive: SR leukemia 90.3% | RPMI-8226 leukemia 96.8% | OVCAR-8 ovarian 70.5% | OVCAR-5 ovarian 106% | OVCAR-4 ovarian 63% | SK-OV-3 ovarian 90% | IGROV1 ovarian 61.7% | HS 578T breast 105% | NCI/ADR-RES ovarian 86.1% | T-47D breast 96.1% | BT-549 breast 92.4% | MDA-MB-435 melanoma 97% | SW-620 colon 92.2% | MCF7 breast 98.6% | HCT-116 colon 93.3% | HCC-2998 colon 94.4%

COc1ccc(N=N/N=c2\sc3cc(OC)ccc3n2C)cc1
inactive: SR leukemia 88.9% | RPMI-8226 leukemia 77.3% | OVCAR-8 ovarian 75.1% | OVCAR-5 ovarian 98.6% | OVCAR-4 ovarian 108% | SK-OV-3 ovarian 86.3% | IGROV1 ovarian 91.7% | HS 578T breast 96% | NCI/ADR-RES ovarian 109% | T-47D breast 83.6% | BT-549 breast 95.5% | SW-620 colon 102% | MCF7 breast 78.9% | HCT-116 colon 95.8% | HCC-2998 colon 102% | KM12 colon 95%

O=C(/C=C\c1cc(Br)ccc1O)/C=C/c1cc(Br)ccc1O
inactive: OVCAR-4 ovarian 15.2% | SK-OV-3 ovarian 18.9% | HS 578T breast 37.8%
active: SR leukemia 1.17% | RPMI-8226 leukemia 0.234% | OVCAR-8 ovarian 3.86% | OVCAR-5 ovarian -22.2% | IGROV1 ovarian -16.9% | NCI/ADR-RES ovarian 7.59% | T-47D breast 6.69% | BT-549 breast -12.3% | MDA-MB-435 melanoma -47.9% | SW-620 colon -43.4% | MCF7 breast 6.18% | HCT-116 colon -97.8% | HCC-2998 colon -74.4% | KM12 colon -71.5%

CN(C)C(=O)SC1=C(c2c(Cl)cccc2Cl)C(=O)c2ccccc21
active: SR leukemia -36.3% | RPMI-8226 leukemia -2.59% | OVCAR-4 ovarian -11.6% | OVCAR-3 ovarian -81.5% | T-47D breast -71.9% | MDA-MB-435 melanoma -13% | SW-620 colon -83.9% | MCF7 breast -43.6%
inactive: OVCAR-8 ovarian 51.7% | OVCAR-5 ovarian 106% | SK-OV-3 ovarian 110% | IGROV1 ovarian 119% | NCI/ADR-RES ovarian 99.1% | BT-549 breast 87.2% | HCC-2998 colon 114%

S=C(NCCNC(=S)[S][Sn]([c]1ccccc1)([c]1ccccc1)[c]1ccccc1)[S][Sn]([c]1ccccc1)([c]1ccccc1)[c]1ccccc1
active: SR leukemia 0.639% | RPMI-8226 leukemia -24% | OVCAR-8 ovarian -99.2% | OVCAR-5 ovarian -93.6% | OVCAR-4 ovarian -100% | SK-OV-3 ovarian -100% | IGROV1 ovarian -84.8% | OVCAR-3 ovarian -98.5% | NCI/ADR-RES ovarian -64.5% | T-47D breast -75.7% | BT-549 breast -78.8% | SW-620 colon -97.5% | MCF7 breast -99.8% | HCC-2998 colon -82.4% | KM12 colon -99.4%

Cc1ccc(N=C=C(c2ccccc2)c2ccccc2)cc1
inactive: SR leukemia 22.9% | RPMI-8226 leukemia 16.6% | OVCAR-8 ovarian 70% | OVCAR-5 ovarian 113% | OVCAR-4 ovarian 103% | SK-OV-3 ovarian 112% | IGROV1 ovarian 57.2% | NCI/ADR-RES ovarian 81.2% | T-47D breast 85.7% | BT-549 breast 91.9% | SW-620 colon 35.8% | MCF7 breast 68.5% | HCC-2998 colon 101% | KM12 colon 95%

Oc1ccc(/C=N/NC(=S)Nc2ccccc2)nc1
active: SR leukemia -22.7% | RPMI-8226 leukemia 6.99% | NCI/ADR-RES ovarian 3.65% | HCC-2998 colon 5.05%
inactive: OVCAR-8 ovarian 15.2% | OVCAR-5 ovarian 34.1% | SK-OV-3 ovarian 18.9% | IGROV1 ovarian 23.2% | HS 578T breast 88.5% | T-47D breast 12.6% | BT-549 breast 44.8% | MDA-MB-435 melanoma 31.5% | SW-620 colon 39.4% | MCF7 breast 16.4% | KM12 colon 11.3%

O=C1OCc2cccc3cccc1c23
inactive: SR leukemia 93.1% | RPMI-8226 leukemia 100% | OVCAR-8 ovarian 101% | OVCAR-5 ovarian 108% | OVCAR-4 ovarian 97.1% | SK-OV-3 ovarian 112% | IGROV1 ovarian 102% | HS 578T breast 102% | NCI/ADR-RES ovarian 108% | T-47D breast 114% | MDA-MB-435 melanoma 115% | SW-620 colon 98.2% | MCF7 breast 86.3% | HCT-116 colon 104% | HCC-2998 colon 106%

CC1OC(OC2C(OC3CCC4(C)C(CCC5(C)C4CC=C4C6CC(C)(C)CCC6(CO)C(O)CC45C)C3(C)C)OC(C(=O)O)C(OC3OC(COC4OC(CO)C(O)C(O)C4O)C(O)C(O)C3O)C2O)C(O)C(O)C1O (configuration not stated)
active: SR leukemia -44.2% | RPMI-8226 leukemia -23.5% | OVCAR-8 ovarian -51.8% | OVCAR-5 ovarian -64% | OVCAR-4 ovarian -84.3% | SK-OV-3 ovarian -83.4% | IGROV1 ovarian -81.6% | NCI/ADR-RES ovarian -68% | T-47D breast -72.7% | BT-549 breast -92.5% | SW-620 colon -64.2% | MCF7 breast -67.7% | HCC-2998 colon -81.9% | KM12 colon -70.9%

CCCCCCCCCCCCCCCCN(CC)CC
active: RPMI-8226 leukemia -60.1% | OVCAR-8 ovarian -38.3% | OVCAR-5 ovarian -57.3% | OVCAR-4 ovarian -6.38% | SK-OV-3 ovarian -46.1% | IGROV1 ovarian -90.5% | OVCAR-3 ovarian -58.6% | NCI/ADR-RES ovarian -71.1% | T-47D breast 2.05% | BT-549 breast -36.8% | MDA-MB-435 melanoma -80.8% | SW-620 colon -69.1% | MCF7 breast -68.6% | HCC-2998 colon -97.1% | KM12 colon -57%

N#CSCC(=O)c1ccc(Cl)cc1
active: OVCAR-3 ovarian -25.3% | NCI/ADR-RES ovarian -16.4% | HCT-116 colon -16.3% | HCC-2998 colon -19.5%
inactive: SR leukemia 69.9% | RPMI-8226 leukemia 45.6% | OVCAR-8 ovarian 63.7% | OVCAR-5 ovarian 22.5% | OVCAR-4 ovarian 63.5% | SK-OV-3 ovarian 66.7% | T-47D breast 71.4% | BT-549 breast 43.7% | MDA-MB-435 melanoma 15.8% | SW-620 colon 22.7% | MCF7 breast 10.7% | KM12 colon 14.7%

Oc1c(Br)cc(Cl)cc1C(c1cc(Cl)cc(Br)c1O)C(Cl)(Cl)Cl
inactive: SR leukemia 28.5% | OVCAR-8 ovarian 14.3% | OVCAR-5 ovarian 42% | SK-OV-3 ovarian 32.5% | IGROV1 ovarian 24.8% | OVCAR-3 ovarian 12.7% | T-47D breast 28.9% | BT-549 breast 28% | MDA-MB-435 melanoma 39% | SW-620 colon 17.8% | MCF7 breast 11.1% | HCC-2998 colon 16.9% | KM12 colon 13%
active: NCI/ADR-RES ovarian 7.13% | HCT-116 colon 4.13%

C1=C(c2ccccc2)C(c2ccc(OCCN3CCCCC3)cc2)Oc2ccccc21 (configuration not stated)
active: SR leukemia -0.379% | MCF7 breast 6.42%
inactive: RPMI-8226 leukemia 15.5% | OVCAR-8 ovarian 77% | OVCAR-5 ovarian 72.4% | OVCAR-4 ovarian 64% | SK-OV-3 ovarian 74% | IGROV1 ovarian 44.2% | HS 578T breast 75.6% | NCI/ADR-RES ovarian 68.4% | T-47D breast 26.1% | BT-549 breast 72.9% | SW-620 colon 16.2% | HCC-2998 colon 34.1% | KM12 colon 46.4%

CC1(C)CC([P+](c2ccccc2)(c2ccccc2)c2ccccc2)=NN1
active: IGROV1 ovarian -22.8% | T-47D breast 6.55% | MCF7 breast 5.67%
inactive: RPMI-8226 leukemia 16.2% | OVCAR-8 ovarian 32.3% | OVCAR-5 ovarian 67.7% | OVCAR-4 ovarian 17.9% | SK-OV-3 ovarian 33.2% | HS 578T breast 72.1% | NCI/ADR-RES ovarian 105% | SW-620 colon 47.6% | HCT-116 colon 16.6% | HCC-2998 colon 18.1% | KM12 colon 21.7%

CNc1ccc(N)cc1
inactive: SR leukemia 119% | OVCAR-8 ovarian 113% | OVCAR-5 ovarian 106% | OVCAR-4 ovarian 89.6% | SK-OV-3 ovarian 114% | IGROV1 ovarian 101% | OVCAR-3 ovarian 112% | HS 578T breast 109% | NCI/ADR-RES ovarian 87.6% | T-47D breast 119% | BT-549 breast 87.6% | MDA-MB-435 melanoma 96.2% | SW-620 colon 104% | MCF7 breast 96.3% | HCT-116 colon 107% | HCC-2998 colon 100%
